PERK inh: inhibitors of human PERK kinase | 220,000 compounds, 0.17% hits | CHO PERK-DD fusion, SEAP luminescence translation reporter | AID 1416 | inhibition, % at 5.6 µM | Q9NZJ5;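 active = inhibition above the mean inhibition of all tested compounds plus 3 SD, set separately per screening campaign, cut at about 2.9% in these data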;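 also: PERK kinase domain activated by AP20187 dimerizer at 100 nM; 0% = DMSO with dimerizer and 100% = rapamycin at 8.4 µM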
eIF4H inh: inhibitors of RNA binding by human eIF4H; Q15056; eIF4H fluorescence polarization binding assay; inhibition, % at 35 µM; 290,000 compounds, 0.94% hits; AID 2012;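 also: calls also rest on retests at 20 µM and on dose response follow-up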
PABP polyA inh: blocks human PABP binding to poly(A) RNA; inhibition, % at 35 µM; 290,000 compounds, 1% hits; fluorescence polarization;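 also: calls also rest on retests at 20 µM and on dose response follow-up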
PABP1 MLLE inh: blocks PAM2 peptide binding to the PABP1 MLLE domain; P11940; GST-MLLE / FITC-PAM2 fluorescence polarization; inhibition, % at 20 µM; 360,000 compounds, 0.36% hits; AID 588489; in the data active = inhibition above about 35%, passing the limit was not always enough;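 also: plate controls were DMSO wells with GST-MLLE for no effect and wells lacking GST-MLLE protein for full effect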
eIF4E 4G PPI: eIF4E/eIF4G interaction inhibition in translation initiation | P63073+Q04637 | TR-FRET eIF4E-eIF4GI(517-606) binding, 2 h | inhibition, % at 21.7 µM | 220,000 compounds, 0.37% hits;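 active = inhibition above about 30%, limit read from the data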;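 also: 0% = full FRET control wells and 100% = background wells lacking eIF4GI fragment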
Numbers without * were called inactive; ? = inconclusive; . = no result shown; + = active, no number; ! = not active in a repeat; [ ] = another dose, or the depositor's remark. This is a sample that favours compounds with a hit; in the whole collection about 1.6% have one here. Unless noted, no rule for the calls is given here.

SMILES	PERK inh	eIF4H inh	PABP polyA inh	PABP1 MLLE inh	eIF4E 4G PPI
COC(=O)/C(C(C)=O)=C(/C=C/C=C/N(C)C)N(C)C	1	80*	72*	19	-1
CC(C)c1onc(C(=O)NC2CCCC2)c1[N+](=O)[O-]	1	8.3*	55*	16	1
O=C(OC1CCCCC1)c1ccc2c(c1)C1C=CCC1C(C(=O)O)N2 (stereo unspecified)	0	93*	+	.	62*[fluorescence artefact?]
Oc1ccc(NCc2cccc(OCc3ccc(F)cc3)c2)cc1	0	33	31	-9	0
CCN(CC)c1cccc(OC2=NS(=O)(=O)c3ccccc32)c1	0	58*	35	-16	3
CN(CCO)c1nc(N)c2c(N)nc3c(c2c1C#N)CC(=O)N3C1CCCC1	-1	?	77*	.	3
COc1ccc(NC(=O)C2CCC(C)(C(=O)O)C2(C)C)cc1 (stereo unspecified)	2	8	4	-5	-2
O=C1NC(c2ccccn2)Nc2sc3c(c21)CCC3 (stereo unspecified)	0	86	57	16	0
COC(=O)c1ccccc1NC(NC(=O)c1ccco1)C(=O)c1ccc(C)cc1 (stereo unspecified)	0	1	3	-2	1
O=C1c2ccccc2NC(c2ccc(-c3ccccc3F)o2)N1O (stereo unspecified)	.	.	.	-18	.
NC(=O)c1c(NC(=O)C2CCCO2)sc2c1CCCCC2 (stereo unspecified)	2	12	-13	41*	12
O=C(c1ccc([N+](=O)[O-])cc1)N(c1ccccn1)c1ccccn1	0	-3	3	13	-1
N#CCCN(C(=O)c1ccco1)c1ccccc1	-1	-14	2	6	-2
COc1ccc(C(Cl)=C(C=O)c2ccc(OC)c(OC)c2)cc1OC	.	.	.	15	.
O=C(CSc1ccsc1[N+](=O)[O-])N1CCN(c2ccc(Cl)cc2)CC1	0	77*	+	3	17
Cc1ccc(-c2nc3ccccc3nc2-c2ccccc2)cc1	.	-4	6	-6	.
O=C(O)CCC(=O)Nc1sc2c(c1C(=O)Nc1ccccc1)CCCCC2	1	23	-3	-50	5
CC1=C(C#N)C(=O)NC(=O)/C1=C\c1ccc(-c2ccc(C)cc2[N+](=O)[O-])o1	0	?	3	16	33*
COCc1cc(=O)n2[nH]c(-c3ccsc3-n3c(C)ccc3C)cc2n1	0	80*	66*	-34	0
S=C(Nc1ccccn1)NC1CCCCC1	0	3	-5	-42	94*
NS(=O)(=O)c1cccc(NS(=O)(=O)c2cccc(C(F)(F)F)c2)c1	1	3	-8	-6	0
COc1ccc2ccccc2c1C1CC(=O)N2CN(C)CSC2=C1C#N (stereo unspecified)	1	4	22	6	49*[fluorescence artefact?]
CC(C)N(C(=O)/C=C/c1cccc([N+](=O)[O-])c1)C(C)C	3.6*	6	4	7	-1
Cc1ccc(S(=O)(=O)NC2=C(N3CCN(c4ccccc4F)CC3)C(=O)c3ccccc3C2=O)cc1	0	10	39	38*!	-8
COCCNC(=S)N(CCO)Cc1cc2cc3c(cc2[nH]c1=O)OCCO3	.	6	-6	39*	.
SMILES	PERK inh	eIF4H inh	PABP polyA inh	PABP1 MLLE inh	eIF4E 4G PPI
CC1(C)CC(=O)C2=C(C1)Nc1ccccc1NC2c1ccccc1F (stereo unspecified)	.	3	20	48*	.
FC(F)(F)c1ccc2c(c1)C1C=CCC1C(c1ccncc1)N2 (stereo unspecified)	0	24	-1	-3	2
C#Cc1ccc([C@@H]2C=C(C(=O)NC3CC3)O[C@H](OCCCCO)C2)cc1	.	-8	-10	-1	97*
Cc1cc(C)c(NC2=NS(=O)(=O)c3ccccc32)c(C)c1	3.6*	-2	9	-6	-2
S=c1[nH]nc(-c2ccc(Cl)cc2)n1/N=C/c1cccs1	2	-7	11	-74	95*
O=c1oc2cc([N+](=O)[O-])ccc2nc1/C=C(\O)c1cccc(Br)c1	1	8	12	-5	2
CCN(CC)C(=O)CSc1nnc(SCc2ccc(Cl)cc2)s1	-1	-16	-5	-11	-5
CCc1ccccc1NC(=O)c1cccc(NC(=O)/C=C/c2ccco2)c1	0	-2	-5	2	-4
O=C(CSCc1ccc(Cl)cc1)Nc1ccc(-c2nnc(-c3ccccc3)o2)cc1	0	0	-2	-22	13
COC(=O)C1C(O)=C(C(C)=Nc2cccc3ccccc23)C(=O)CC1(C)C (stereo unspecified)	0	?	30*	3	5
CCOC(=O)N1C=CC=C[C@@H]2[C@@H](N3C(=O)c4ccccc4C3=O)C(=O)N21	1	0	93*	9	3
